Data from PubChem BioAssay (Tox21).
Results filed as inconclusive are left out. A number with no mark means an inactive call. Calls come from the whole dose curve; as a rule, active = well fitted activation curve with a large enough effect in the repeat runs; inconclusive = weak or mixed curves; inactive = flat fitted curve, though single readings scatter.

Test: A CellTox Green Cytotoxicity Assay to monitor cytotoxicity in HEK293 cells - 40 hour (AID 1224871); note: nearly all actives have a fitted effect of over 45% in size
Conditions: CellTox Green fluorescence; series mostly up to 76.8 µM; cytotoxicity increase: at the top concentration
From the text: National Center for Advancing Translational Sciences [NCATS]
NIH Chemical Genomics Center [NCGC]
U.S. Environmental Protection Agency [EPA]
National Institutes of Environmental Health Sciences [NIEHS]
National Toxicology Program [NTP]
Cell-based models are critical for drug discovery. Determining the natural cytotoxic effects resulting from test compounds is an essential research activity. A CellTox Green Cytotoxicity Assay to monitor cytotoxicity in real time of continues cell culture during 40 hours of the compound treatment was used to screen Tox21 10K library compounds in Hek293 cells. CellTox Green Cytotoxicity Assay is a nonlytic, homogeneous, biofluorescent method to measure cytotoxicity in cell culture after experimental manipulation. The assay system uses a proprietary asymmetric cyanine dye that is excluded from viable cells but preferentially stains the dead cell's DNA. […] Viable cells produce no appreciable increases in fluorescence. Therefore, the fluorescence signal produced by the binding interaction with dead cell DNA is proportional to cytotoxicity.
The mixture of Hek293 cell suspension and reagents were dispensed at 600cells/6 ul/well in 1536-well tissue culture treated black solid bottom plates using a Multidrop dispenser. After the assay plates were incubated at a 37 C/5% CO2 incubator for 5 hours, 23 nL of compounds dissolved in DMSO, positive and negative controls was transferred to the assay plate by a pintool work station. The plates were incubated at 37 C for 40 hours. The fluorescence intensity were measured at 0h, 8h, 16h, 24h, 32h and 40h time points using ViewLux plate reader during compound treatment.
% is set by controls: 0 for no effect and ±100 for the full control effect.

In order of falling “cytotoxicity increase” value:
1. O=C(c1ccco1)N1CCNCC1  28.6% [at 35.3 µM]
2. COc1cc(C)c(Cc2cnc(N)nc2N)cc1OC  15.7% [at 35.3 µM]
3. CC(=O)OCC(=O)[C@@]1(O)CC[C@H]2[C@@H]3CCC4=CC(=O)C=C[C@]4(C)[C@@]3(F)[C@@H](O)C[C@@]21C  8.58% [at 35.3 µM]
4. CCc1ccc(C(=O)C(C)CN2CCCCC2)cc1 (stereo not given)  5.84% [at 35.3 µM]
5. CCN(CCCCOC(=O)c1ccc(OC)c(OC)c1)C(C)Cc1ccc(OC)cc1 (stereo not given)  3.72% [at 35.3 µM]
6. Clc1cc(Cl)c2c(c1)N=C1CCCCCN1C2  0.129% [at 35.3 µM]
7. CC(C(=O)O)c1ccc(/C=C2\CCCCC2=O)cc1 (stereo not given)  -3.2% [at 35.3 µM]
8. C[C@H](N)C(=O)N[C@@H](C)C(=O)NC1[C@H]2CN(c3nc4c(cc3F)c(=O)c(C(=O)O)cn4-c3ccc(F)cc3F)C[C@@H]12 (stereo not given in full)  -5.43% [at 35.3 µM]
9. CC(CC(C#N)(c1ccccc1)C(C)C)N(C)C (stereo not given)  -11.3% [at 35.3 µM]

In order of rising “cytotoxicity increase” value:
1. Cc1c(-c2cccnc2)c2ccccc2n1CCCCC(=O)O  -14.1%
2. O=C(O)CNc1ccccc1  -13.7%
3. SCCOCCOCCS  -10.8%
4. CC(C)CCCCCOC(=O)CS  -10.3%
5. CCC(CC)C(=O)O  -10%
6. CC(O)C(C)O (stereo not given)  -7.66%
7. OCCCO  -4.88%
8. CCCCCCCCNC  -4.68%
9. Nc1ccc(-c2ccc(F)cc2)cc1  -4.55%
10. Cc1c(N=C=O)cccc1N=C=O  -3.77%
11. CC/C=C/CCO  -3.24%
12. CCOc1ccccc1O  -2.72%
13. O=C(c1ccc(Cl)cc1)c1ccc(Cl)cc1  -2.49%
14. [O-][n+]1ccc(Cl)cc1  -1.81%
15. CC(C)(C)N  -1.41%
16. CC/C=C\CCO  -1.08%
17. O=C1OC(=O)C2CC=CCC12 (stereo not given)  -1.04%
18. N#C[C@@H]1CC(F)(F)CN1C(=O)CNC1CC2CCC(C1)N2c1ncccn1 (stereo not given in full)  -0.752%
19. CCC(C)CCCC(C)(C)O (stereo not given)  -0.417%
20. CS(C)=O  1.59%
21. O=C(O)c1ccc2cc(O)ccc2c1  2.45%
22. CCCC1CCOC(C)S1 (stereo not given)  5.21%
23. Cc1nc(C)c(C)nc1C  5.33%
24. CCCC(=O)OCc1ccccc1  6.14%
25. CCC(C)C1N=C(C)C(C)S1 (stereo not given)  6.82%
26. O=C(Nc1ccccc1)c1cc([N+](=O)[O-])ccc1Cl  7.29%
27. O=P(c1ccccc1)(c1ccccc1)c1ccccc1  11.1%
28. O=C(OCCOCCOCCOC(=O)c1ccccc1)c1ccccc1  13.2%
29. C=C(C)C(=O)OCCCCCCCCCCOC(=O)C(=C)C  18.1%
30. CC1(C)[C@@H]2CC[C@]3(C2)[C@@H]1C(=O)CCC3(C)C  28.8%

CC1=CC(=C(c2ccc(N)cc2)c2ccc(N)cc2)C=CC1=N showed a cytotoxicity increase of 5.33% [at 6.97 µM].
